{"source": "PubChem BioAssay (NCATS)", "note": "Results filed as inconclusive are left out. Unmarked numbers belong to inactive results. Calls follow the shape of the dose curve; as a rule, active = well fitted inhibition curve with a large enough effect; inconclusive = small, poorly fitted or top-dose-only effect; inactive = flat fitted curve, though single readings scatter."}
{"target": "Aldehyde dehydrogenase, mitochondrial (Homo sapiens) (UniProt P05091)", "experiment": "qHTS for Inhibitors of the Aldehyde Dehydrogenase Family (ALDH2) Primary screen (AID 2061308);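 also: plate controls were vehicle for no effect and reference inhibitor for full effect; nearly all actives have a fitted effect of over 55% in size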", "conditions": "ALDH2 enzyme inhibition qHTS, 1536-well; series mostly up to 56 µM; activity change, negative = inhibition: at the top concentration", "units": {"activity change, negative = inhibition": "%"}}
{"molecule": "COC(=O)c1c(NC(=O)COC(=O)c2ccc(Cl)cc2[N+](=O)[O-])sc2c1CCCCC2", "activity change, negative = inhibition": -27.5}
{"molecule": "Cc1cnc(-c2ccccc2C(C)C)nc1NCC1CCN(C2COC2)CC1", "activity change, negative = inhibition": -3.78}
{"molecule": "Cc1ccc(S(=O)(=O)Nc2ccccc2C(=O)Nc2nc(-c3ccccc3)co2)cc1", "activity change, negative = inhibition": 7.18}
{"molecule": "Cc1cc(C)nc(NC(=S)N2CCN(c3ccc(S(C)(=O)=O)cc3F)CC2)c1", "activity change, negative = inhibition": -5.97}
{"molecule": "COc1ccc(NC(=O)C(OC(=O)CNC(=O)c2ccccc2)c2ccccc2)c(C)c1", "note": "(stereo unspecified)", "activity change, negative = inhibition": 15}
{"molecule": "Cc1cccc(-c2csc(N3CCC(C(N)=O)CC3)n2)c1", "activity change, negative = inhibition": 0.161}
{"molecule": "CN1CCN(c2cc(-c3nc(Nc4ccc(F)c(F)c4)c4ccccc4n3)ccn2)CC1", "activity change, negative = inhibition": 3.08}
{"molecule": "CN(C(=O)c1cn2c(-c3ccc(C(F)(F)F)cc3)cnc2cn1)c1ccc(C#N)cc1", "activity change, negative = inhibition": -7.49}
{"molecule": "CC(C)c1ccccc1-c1ncc(F)c(NCc2ccc(-c3ccn[nH]3)cc2)n1", "activity change, negative = inhibition": -8.67}
{"molecule": "CC(C)(C)c1ccc(Nc2nc(C#N)nc(NC3CCCC3)n2)cc1", "activity change, negative = inhibition": -0.721}
{"molecule": "NC(=O)c1cccc(-c2noc(-c3ccccc3F)n2)c1", "activity change, negative = inhibition": 1.56}
{"molecule": "Cc1ccc(OCCn2c(CCNC(=O)c3cccc(F)c3)nc3ccccc32)cc1", "activity change, negative = inhibition": -15.8}
{"molecule": "Cc1ccc(-c2ccc(=O)n(CC(=O)NCCC3CC3)n2)cc1", "activity change, negative = inhibition": 4.78}
{"molecule": "O=C(CNC(=O)C1CCCCC1)OC(C(=O)Nc1cc(C(F)(F)F)ccc1Cl)c1ccccc1", "note": "(stereo unspecified)", "activity change, negative = inhibition": 5.3}
{"molecule": "COc1cccc(NC(=S)N2CCN(c3ccc4ccccc4n3)CC2)n1", "activity change, negative = inhibition": 3.66}
{"molecule": "CC(C)(C)OC(=O)N[C@@H](Cc1ccc(OS(=O)(=O)c2cccc3cnccc23)cc1)C(=O)N1CCCN(C(=O)OC(C)(C)C)CC1", "activity change, negative = inhibition": 8.03}
